Whole data set: some 33,000 sequences, median “E-score (-0.5 to 0.5)” near -0.016, cut for the highest 2% near 0.3. This excerpt belongs to a sample that is enriched for the highest values.
Molecular target: T1, Yer184c (UniProt P39961)
T1 sequence: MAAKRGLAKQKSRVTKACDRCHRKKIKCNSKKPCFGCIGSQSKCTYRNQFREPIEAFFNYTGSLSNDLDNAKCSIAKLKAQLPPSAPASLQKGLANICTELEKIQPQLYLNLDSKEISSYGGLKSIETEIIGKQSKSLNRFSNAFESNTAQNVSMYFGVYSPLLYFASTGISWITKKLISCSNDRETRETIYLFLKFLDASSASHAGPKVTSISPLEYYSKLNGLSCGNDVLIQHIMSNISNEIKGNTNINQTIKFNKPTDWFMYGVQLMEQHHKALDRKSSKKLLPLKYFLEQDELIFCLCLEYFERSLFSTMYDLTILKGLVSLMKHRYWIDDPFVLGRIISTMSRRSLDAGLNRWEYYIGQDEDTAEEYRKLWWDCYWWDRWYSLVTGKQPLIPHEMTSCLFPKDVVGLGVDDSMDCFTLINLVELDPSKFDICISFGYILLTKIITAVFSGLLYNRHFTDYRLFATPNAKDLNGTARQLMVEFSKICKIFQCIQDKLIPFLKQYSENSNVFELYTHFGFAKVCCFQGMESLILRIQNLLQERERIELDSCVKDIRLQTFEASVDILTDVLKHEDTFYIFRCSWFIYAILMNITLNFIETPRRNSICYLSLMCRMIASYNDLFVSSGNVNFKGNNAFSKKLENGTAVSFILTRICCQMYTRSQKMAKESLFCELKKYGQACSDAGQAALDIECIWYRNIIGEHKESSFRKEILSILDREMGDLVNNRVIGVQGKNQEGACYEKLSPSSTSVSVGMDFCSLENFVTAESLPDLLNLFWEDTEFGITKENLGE
Experiment: PBM E-score (8-mer binding enrichment) (E-score (-0.5 to 0.5)); higher = stronger / more preferred TF binding
Conditions: protein concentration: 100 nM; construct: GST-full length
Method: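 Universal 'all 10-mer' protein binding microarrays (Agilent AMADID 015681) probed with GST-tagged S. cerevisiae TFs (full-length or DBD) made by in vitro transcription/translation (PURExpress), about 100-200 nM. Bound TF was detected with fluorescent anti-GST. Each ungapped 8-mer (which stands for itself and its reverse complement) is scored by the PBM enrichment score (E-score), a modified Wilcoxon-Mann-Whitney statistic from -0.5 to +0.5, computed with the Universal PBM Analysis Suite. Scale: above 0.35 generally sequence-specific binding.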

Sequence	PBM E-score
CACGGAAC	0.349
AGCCGAAC	0.279
TTAGCTAA	0.0769
CGGCGATA	0.36
AATATCCG	0.352
TATCTGAA	0.108
GTCGGAAC	0.217
CACCTCAG	-0.236
CAGGCCGG	0.108
GGATCGGA	0.228
GCCAACCC	-0.059
AAAACTGT	0.0544
ATAATTAA	0.323
TACAGTCA	-0.0508
AATGCCCG	-0.121
AAATATAG	0.189
AAACCGCC	0.147
TCGCCGCA	0.0686
GAGTCAGC	-0.101
ACTTCTCG	0.17
ACGGAAAT	0.39
CAACTTTC	0.0846

Sequence	PBM E-score
ATTTATAC	0.28
ATTCGGAG	0.205
ACAAGAAG	0.048
CCTTCCGA	0.227
ATCGGAAC	0.291
TCGATTAA	0.148
AAATGATT	0.316
ACATACTC	0.0395
TTCAAAAA	0.228
CTAGAAAG	-0.0631
CCCGAAAC	0.0699
AACCGGCG	0.306
CTTCCGCA	0.068
ATTCGGCG	0.282
CAGTGTGA	0.0148
CAATTCAG	-0.0853
CCGCGGCA	0.409
CGGCATGC	0.272
CTCCGGCA	0.359
CTCTCATA	-0.0704
TCCGTTAA	0.305
AACCAAAA	0.0925

Sequence	PBM E-score
AAATATAC	0.0721
TCGAGAAA	0.0245
GTTGCCCA	-0.0158
CTTGTTTC	0.0564
GAGCCGCC	0.0613
CCTCTTCA	-0.18
TAATATTA	0.381
TCGCACAA	-0.0958
ATTCGGGC	0.141
CTTCGGCC	0.272
ATGCTCTG	-0.178
ACCAAAGT	-0.0125
CGCATGAG	-0.284
CCCTAAAA	-0.238
ATACTGCG	-0.0752
ATCCGCAG	0.123
ATCCGCGG	0.359
AACGCCAG	0.0264
ACGCCGGG	0.21
ACCTCTAA	0.0296
GGCCAACA	-0.0401
CCGAACAA	0.322

Sequence	PBM E-score
CCGGTTGC	0.355
CCGGAATA	0.339
ATAAATTA	0.316
GACTGGTA	0.00991
CCTAATGC	-0.233
ATCAAGTC	-0.0287
CGCGGGAA	0.311
CGGGTATA	0.196
AGAGATAC	-0.0106
CGGCTTCC	0.198
ACCGAACG	0.235
AGCCGGGA	0.311
GTCGGCAC	0.1
AGGAATCA	0.078
AGACCGGC	0.128
GTCTCAAC	-0.0423
CAGGATGC	-0.0823
ATATAAAC	0.17
CCCGGACG	-0.0945
ACATTAAA	0.0822

From the supplement of paper PMC3334620
